From PubChem BioAssay (NCI)
This is part of a sample that, as a whole, favours compounds with a hit. Of some 79,000 tested, about 15% had one in any assay. A number with no mark means an inactive call. The source made the active and inactive calls. Rule as the data show it: active = growth inhibition above about 70%; inactive = the rest.

Experiments:
[1] = NCI Yeast Anticancer Drug Screen. Data for the rad50 strain (AID 155);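 also: 0% = growth of vehicle-only cultures of the same strain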; conditions: S. cerevisiae rad50 strain growth inhibition; at 50.0 µM; stronger effect = higher value
In short: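 Growth of the mutant yeast was measured after compound exposure and referenced to vehicle-treated cultures.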

[2] = NCI Yeast Anticancer Drug Screen. Data for the mec2-1 strain (AID 157); conditions: S. cerevisiae mec2-1 strain, at 50.0 µM, stronger effect = higher value
In short: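 Each compound was tested on mec2-1 yeast, a strain altered in DNA damage repair or cell cycle control. Growth inhibition is reported relative to vehicle.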

[3] = NCI Yeast Anticancer Drug Screen. Data for the sgs1 mgt1 strain (AID 161);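 also: 0% = growth of cultures given vehicle only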; conditions: S. cerevisiae sgs1 mgt1 strain, at 50.0 µM, stronger effect = higher value
In short: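 Mutant yeast exposed to compound; growth scored against vehicle-only wells.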

[4] = NCI Yeast Anticancer Drug Screen. Data for the cln2 rad14 strain (AID 165);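 also: 0% = growth equal to vehicle treated cultures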; conditions: S. cerevisiae cln2 rad14 strain, at 50.0 µM, stronger effect = higher value
In short: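 Test compounds were added to cln2 rad14 yeast cultures; inhibition of growth was then determined by comparison with vehicle treatment.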

[5] = NCI Yeast Anticancer Drug Screen. Data for the bub3 strain (AID 167); conditions: S. cerevisiae bub3 mutant strain, at 50.0 µM, stronger effect = higher value
In short: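 Whole-cell yeast assay. The mutant strain was incubated with compounds, and growth inhibition was determined by comparison with vehicle-treated cells.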

[6] = NCI Yeast Anticancer Drug Screen. Data for the mlh1 rad18 strain (AID 175); conditions: S. cerevisiae mlh1 rad18 strain growth inhibition; at 50.0 µM; stronger effect = higher value
In short: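 Inhibition values reflect reduced growth of mutant yeast versus vehicle-treated controls following compound exposure; the mutations affect DNA damage repair.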

SMILES	growth inhibition [1]	growth inhibition [2]	growth inhibition [3]	growth inhibition [4]	growth inhibition [5]	growth inhibition [6]
C/C(=N/N(CCCCN(/N=C(/C)c1ccccc1)c1ccccc1)c1ccccc1)c1ccccc1	48.5%	13.2%	17.1%	26.3%	1.55%	39.2%
CC1=NN(c2nc(N)nc(CSc3cc(Cl)c(C)cc3S(N)(=O)=O)n2)C(C)(C)C1	-15.5%	-8.7%	12.2%	-8.35%	-18.1%	-4.95%
CC1CN=C(N(C(=O)Nc2ccc(Cl)cc2)c2cccc(Cl)c2)S1 (stereo not given)	-30.9%	-13.7%	-50.1%	-8.75%	-14.8%	-52%
CCc1c(Cl)nc(N)nc1Nc1ccc(C)cc1	-20.7%	-4.8%	-11.2%	-25%	12%	-6.55%
COc1ccc2c3c([nH]c2c1)C(C)N(S(=O)(=O)c1ccccc1)CC3 (stereo not given)	-8.1%	-0.9%	-2.65%	-4.9%	8.45%	5.7%
C=C1OC(C2CCCCC2)=C(C(=O)OCC)C1C (stereo not given)	-9.6%	-17.2%	-39%	-21.1%	1.9%	-9.45%
O=C(NC(CSC(=O)c1ccccc1)C(=O)O)c1ccccc1 (stereo not given)	3.2%	-8.5%	-2.6%	-22.1%	6.8%	7.45%
Cc1ccc(N=NC(=O)NNc2ccc(C)c([N+](=O)[O-])c2)cc1[N+](=O)[O-]	55%	3.9%	17.6%	16.1%	6.45%	32.4%
Cc1ccc(NC(=S)Nc2ccccc2C)nc1	5.95%	9.35%	27.9%	13.1%	2.6%	18.9%
CN=NN(C)C(=O)NC	-11.9%	0.7%	10.1%	-13%	-25%	30.4%
CCC[CH2][Sn]([CH2]CCC)([O]C(=O)c1cccc(F)c1F)[O][Sn]([CH2]CCC)([CH2]CCC)[O]C(=O)c1cccc(F)c1F	89.4% (active)	91.5% (active)	91.2% (active)	88.5% (active)	90% (active)	86% (active)
FS(F)(F)(F)(F)c1cccc(NC(=S)SCc2ccc(Cl)cc2)c1	43.6%	24.8%	39.8%	32.4%	6.8%	30.1%
O=C1Cc2ccccc2CCc2ccccc21	13.2%	-13.3%	6.5%	22.8%	-13.8%	24%
CN1CCN(C(=S)C(O)(c2ccccc2)c2ccccc2)CC1	1.75%	-1.85%	-2.35%	1.45%	16.1%	-8.6%
Cc1nc(Cl)c(Cl)c(Cl)n1	5%	-7.9%	-0.6%	5.55%	-4%	-5.2%
CCOC(=O)c1c(O)csc1N	7.85%	5.45%	3.8%	-16.9%	-20.6%	10.7%
C/C(=N\NC(N)=O)c1cc2cc([N+](=O)[O-])ccc2oc1=O	-2.2%	23.6%	16.1%	-7.85%	-12.6%	8.5%
COC(=O)c1ccccc1NC(=O)C(=O)NNC(=O)c1ccncc1	10.3%	-3%	-4.4%	7.55%	-0.8%	22.1%
COC(=O)CCN1CCN(CCO)CC1C (stereo not given)	-36.9%	-39.8%	-26.6%	-9.75%	-2%	-32.5%
O=C(Oc1c(Cl)cc(Cl)cc1C=Nc1ccc(Cl)cc1)c1ccccc1	67.1%	71.4% (active)	88.7% (active)	42.4%	58.2%	83.9% (active)
